Consider 23 compounds from PubChem BioAssay.

The structures appear in SMILES notation. For part of these data: Results with a measured potency or affinity are listed apart. This is one part of the list. Records with an inconclusive call do not appear. The source made the active and inactive calls. Unless noted, no rule for the calls is given here.

Experiment [1] in a line: A549 cell cytotoxicity, dose response, cytotoxicity control, plate reader, cherry-pick, antagonist series (AID 743412).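 Also: 0% = neutral control wells and -100% = positive control wells.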
A short description of experiment [2]: Ring1 de-repression measured by qPCR – cell-based, mouse ESC, RT-qPCR, cherry-pick, esBAF inhibitor project, confirmation (AID 743176;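 active = Ring1 gene expression raised more than 2-fold over untreated cells in both replicates at either tested dose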;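 also: Ring1 transcript normalised to actin housekeeping signal by TaqMan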). As to conditions: mouse ESC E14, Ring1 mRNA RT-qPCR fold change, stronger effect = higher value. (Quantitative PCR measures a nucleic acid by following its amplification.)
A short description of experiment [3]: Bmi1 mRNA increase in mouse ESCs – cell-based, RT-qPCR, mouse ESC, single point, cherry-pick, confirmation (AID 743180;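 active = Bmi1 expression fold change above 6 at either tested concentration, seen in replicate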;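 also: higher fold means more Bmi1 de-repression and stronger esBAF inhibition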). As to conditions: mouse ESC E14, Bmi1 mRNA qPCR fold, stronger effect = higher value.
Experiment [4] can be described thus: viability loss in A549 cells – cell-based, plate reader, single point, cherry-pick, cytotoxicity control (AID 743188). Particulars: at 25 µM.
Experiment [5] is described as follows: viability loss in HepG2 cells – cell-based, plate reader, single point, cherry-pick, cytotoxicity control (AID 743189; in the data active = activity change below about -50%). Particulars: at 25 µM, stronger effect = lower value.
A short description of experiment [6]: viability loss in HEK293 cells – cell-based, plate reader, single point, cherry-pick, cytotoxicity control (AID 743190; in the data active = activity change below about -38%, passing the limit was not always enough). Particulars: at 25 µM.
Experiment [7] can be described thus: Fgf4 repression measured by qPCR – cell-based, mouse ESC, RT-qPCR, cherry-pick, esBAF inhibitor project, confirmation (AID 743177;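 active = Fgf4 expression under 0.8 fold of control in both repeat measurements at one or both tested doses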;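 also: Fgf4 transcript normalised to actin in duplex TaqMan qPCR; cells exposed to compound for 24 h before lysis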). As to conditions: mouse ESC E14, Fgf4 mRNA qPCR fold change, stronger effect = lower value.
Experiment [8] can be described thus: OVCAR8 cell viability loss – plate reader, dry powder samples, PAX8 project, dose response (AID 743197).

`C=CCN1CCN(C(=O)CCCc2ccccc2)CC1`: the compound was classed as inactive in experiment [1].

Consider `O=C(O)c1ccc(N/N=C/c2c[nH]c3ccccc23)cc1`, for which the compound was called inactive in experiment [1].

`COc1ccc(-c2csc(Nc3cccc(C)n3)n2)cc1OC`: the fold change in experiment [2] (Ring1 fold increase, at 7 µM) is 1.32; in experiment [2] (at 33 µM), 1.24 (inactive); in experiment [3] (Bmi1 de-repression, at 7 µM), 1.47; in experiment [3] (at 33 µM) it was 2.28 (inactive). The cell viability change % (negative = cytotoxic) in experiment [4] is -8.92% (inactive). The results for the activity change, negative = inhibition in experiment [5] and in experiment [6] were 29% (inactive) and 4.06% (inactive), respectively.

In the case of `O=C(c1noc2c1CCCC2)N1CCc2ccccc2C1`, the fold change in experiment [2] (Ring1 fold increase, at 7 µM) is 1.38; in experiment [2] (at 33 µM) it was 1.19 (inactive); in experiment [3] (Bmi1 de-repression, at 7 µM), 1.08; in experiment [3] (at 33 µM) it was 1.13 (inactive). Also, the Fgf4 expression fold change was 1.06 in experiment [7] (Fgf4 expression, at 7 µM) and 1.15 (inactive) in experiment [7] (at 33 µM). Moreover, the cell viability change % (negative = cytotoxic) in experiment [4] was -13.7% (inactive). Further, the activity change, negative = inhibition is 0.136% (inactive) in experiment [5] and -12.4% (inactive) in experiment [6].

Take `COc1ccc(Nc2ccc3ccccc3c2)cc1`: the fold change was 1.4 in experiment [2] (Ring1 fold increase, at 7 µM); 1.14 (inactive) in experiment [2] (at 33 µM); 1.37 in experiment [3] (Bmi1 de-repression, at 7 µM); 2.11 (inactive) in experiment [3] (at 33 µM). Also, the cell viability change % (negative = cytotoxic) in experiment [4] is -5.46% (inactive). Moreover, the activity change, negative = inhibition in experiment [5] is 10% (inactive); in experiment [6], -0.0365% (inactive).

As for `Cc1cc(Cl)nc(NC(=O)Nc2cccc(Cl)c2)n1`, the fold change in experiment [2] (Ring1 fold increase, at 7 µM) was 1.34; in experiment [2] (at 33 µM), 1.28 (inactive); in experiment [3] (Bmi1 de-repression, at 7 µM), 1.61; in experiment [3] (at 33 µM) it was 1.24 (inactive). Also, the Fgf4 expression fold change in experiment [7] (Fgf4 expression, at 7 µM) was 0.987; in experiment [7] (at 33 µM), 1.08 (inactive). Further, the cell viability change % (negative = cytotoxic) in experiment [4] is -1.39% (inactive). For the same compound, the activity change, negative = inhibition was -22.4% (inactive) in experiment [5] and 1.81% (inactive) in experiment [6].

With `COc1ccc(CC(=O)Nc2cccc(-c3nnc(-c4cccc(C)c4)o3)c2)cc1OC`, the result in experiment [1] was inactive.

Take `COc1ccc(Nc2ncnc3sc(C)cc23)cc1`: the fold change in experiment [2] (Ring1 fold increase, at 7 µM) is 1.32; in experiment [2] (at 33 µM), 1.33 (inactive); in experiment [3] (Bmi1 de-repression, at 7 µM), 1.3; in experiment [3] (at 33 µM), 1.05 (inactive). Moreover, the Fgf4 expression fold change is 1.18 in experiment [7] (Fgf4 expression, at 7 µM) and 1.26 (inactive) in experiment [7] (at 33 µM). The cell viability change % (negative = cytotoxic) in experiment [4] is -6.19% (inactive). Besides, the activity change, negative = inhibition in experiment [5] is -4.23% (inactive); in experiment [6], -3.92% (inactive).

For the compound `O=S(=O)(NC[C@@H]1CC[C@@H]2[C@@H](CN2CC(c2ccccc2)c2ccccc2)O1)c1ccccc1F`, the outcome in experiment [8] was inactive.

In the case of `Cc1ccc(-c2noc(-c3cccs3)n2)cc1`, in experiment [1], the call was inactive.

As to `CN(C)c1ccc(CSc2ccccc2)cc1`, the fold change in experiment [2] (Ring1 fold increase, at 7 µM) is 1.14; in experiment [2] (at 33 µM), 1.08 (inactive); in experiment [3] (Bmi1 de-repression, at 7 µM), 1.01; in experiment [3] (at 33 µM), 0.984 (inactive). Also, the cell viability change % (negative = cytotoxic) in experiment [4] was 5.13% (inactive). Further, the activity change, negative = inhibition is -22.2% (inactive) in experiment [5] and 0.895% (inactive) in experiment [6].

For the compound `CCS(=O)(=O)n1nc(-c2ccc(OC)cc2)nc1SC`, the fold change in experiment [2] (Ring1 fold increase, at 7 µM) was 1.25; in experiment [2] (at 33 µM), 1.01 (inactive); in experiment [3] (Bmi1 de-repression, at 7 µM), 1.24; in experiment [3] (at 33 µM), 1.6 (inactive). The Fgf4 expression fold change in experiment [7] (Fgf4 expression, at 7 µM) was 0.938; in experiment [7] (at 33 µM) it was 1.05 (inactive). In addition, in experiment [4], the cell viability change % (negative = cytotoxic) is -13.7% (inactive). In addition, the values for the activity change, negative = inhibition in experiment [5] and in experiment [6] were -11.2% (inactive) and -16.8% (inactive), respectively.

Regarding `COc1ccc(-n2ncc3c(N4CCC(C)CC4)ncnc32)cc1`, the call in experiment [1] was inactive.

As for `Cc1nc(-c2ccccc2)sc1-c1nnc(C2CC2)o1`, the fold change is 1.23 in experiment [2] (Ring1 fold increase, at 7 µM); 1.31 (inactive) in experiment [2] (at 33 µM); 1.21 in experiment [3] (Bmi1 de-repression, at 7 µM); 1.79 (inactive) in experiment [3] (at 33 µM). The Fgf4 expression fold change is 0.99 in experiment [7] (Fgf4 expression, at 7 µM) and 1.05 (inactive) in experiment [7] (at 33 µM). For the same compound, in experiment [4], the cell viability change % (negative = cytotoxic) is 1.56% (inactive). Besides, the activity change, negative = inhibition in experiment [5] is -14.2% (inactive); in experiment [6] it was -0.816% (inactive).

For `CCCOc1ccc2cc(-c3ccccn3)c(=O)oc2c1`, the compound was classed as inactive in experiment [1].

For the compound `CCc1sc(C(=O)N2CCN(CC(=O)Nc3cccc(F)c3)CC2)cc1C`, the fold change in experiment [2] (Ring1 fold increase, at 7 µM) is 1.14; in experiment [2] (at 33 µM), 1.01 (inactive); in experiment [3] (Bmi1 de-repression, at 7 µM) it was 1.34; in experiment [3] (at 33 µM) it was 1.56 (inactive). The Fgf4 expression fold change in experiment [7] (Fgf4 expression, at 7 µM) is 1.11; in experiment [7] (at 33 µM), 0.972 (inactive). The cell viability change % (negative = cytotoxic) in experiment [4] was 0.0417% (inactive). In addition, the activity change, negative = inhibition in experiment [5] was -21.7% (inactive); in experiment [6], -24% (inactive).

On to `O=C(Nc1nc(-c2ccc(S(=O)(=O)N3CCOCC3)cc2)cs1)c1ccccc1`, for which the result in experiment [1] was inactive.

As to `Cc1ccc(-n2ncc3c(N4CCN(c5ccccc5)CC4)ncnc32)c(C)c1`, in experiment [1], the outcome was inactive.

On to `COc1cc2ccccc2cc1C(=O)Nc1ccccc1C`, for which the fold change is 1.25 in experiment [2] (Ring1 fold increase, at 7 µM); 0.965 (inactive) in experiment [2] (at 33 µM); 1.37 in experiment [3] (Bmi1 de-repression, at 7 µM); 1.49 (inactive) in experiment [3] (at 33 µM). The Fgf4 expression fold change in experiment [7] (Fgf4 expression, at 7 µM) was 0.978; in experiment [7] (at 33 µM), 0.878 (inactive). Besides, the cell viability change % (negative = cytotoxic) in experiment [4] was -15.3% (inactive). Also, the values for the activity change, negative = inhibition in experiment [5] and in experiment [6] were -26.3% (inactive) and -24.6% (inactive), respectively.

Take `CC(=O)N1CCCC(c2cc(C(=O)Nc3ccccc3)no2)C1` (stereo not given): the result in experiment [1] was inactive.

In the case of `O=c1c2c(nc3cc(-c4ccc(F)cc4)[nH]n13)CCCC2`, in experiment [1], the call was inactive.

With `COc1ccccc1CCn1cnc(-c2ccccc2OC)c1C(C)C`, the compound was classed as inactive in experiment [1].

On to `COc1ccc(C(=O)CCc2ccccc2O)c(OC)c1`, for which the fold change was 1.29 in experiment [2] (Ring1 fold increase, at 7 µM); 1.23 (inactive) in experiment [2] (at 33 µM); 1.55 in experiment [3] (Bmi1 de-repression, at 7 µM); 1.13 (inactive) in experiment [3] (at 33 µM). Moreover, the Fgf4 expression fold change in experiment [7] (Fgf4 expression, at 7 µM) was 0.836; in experiment [7] (at 33 µM) it was 0.979 (inactive). Also, in experiment [4], the cell viability change % (negative = cytotoxic) is -6.31% (inactive). In addition, the results for the activity change, negative = inhibition in experiment [5] and in experiment [6] were -33.9% (inactive) and 14.9% (inactive), respectively.
